BAZ2B block = inhibitors of human BAZ2B bromodomain; Q9UIF8; AlphaScreen BAZ2B-H3K14Ac peptide displacement; Potency, µM (titrated, usually from 114 µM), most hits filed as inhibitors; actives 4.4% (n = 360,000); further: nearly all actives have a fitted effect of over 60% in size
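Compounds, titrated to a top concentration of 110 uM, were incubated 30 min at room temperature with preformed BAZ2B/acetyl-K14 H3 peptide complex (50 nM each). Proximity signal was measured by AlphaScreen after 20 min with beads.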
HP1b chromo inh = HP1-beta chromodomain-methylated histone interaction inhibition; P83916; AlphaScreen HP1-beta / biotin-H3K9me3 peptide binding; Potency, µM (highest dose often 114 µM), actives largely listed as inhibitors; actives 0.56% (n = 390,000); AID 540317; further: nearly all actives have a fitted effect of over 70% in size
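HP1-beta protein (50 nM final) preincubated 30 min at room temperature with biotinylated H3(1-18)K9me3 peptide (50 nM) in PBS pH 7.4, 0.01% Tween-20, then compound added for 30 min. AlphaScreen streptavidin donor/nickel chelate acceptor beads (10 ug/mL final), 30 min dark, luminescence read.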
L3MBTL1 block = blocks human L3MBTL1 | Q9Y468 | AlphaScreen L3MBTL1–H3K9me1 peptide binding | Potency, µM (titrated, usually from 57.1 µM), most hits filed as inhibitors | actives 0.66% (n = 230,000) | AID 485360; further: nearly all actives have a fitted effect of over 60% in size
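L3MBTL1 (50 nM) pre-complexed 30 min with biotinylated H3(1-15)K9me1 peptide (75 nM), then compounds added for 30 min at room temperature; AlphaScreen streptavidin donor/nickel chelate acceptor beads (10 ug/mL final) read after 30 min dark incubation.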
JMJD2A Tudor = blocks the human JMJD2A Tudor domain; AlphaScreen JMJD2A-Tudor / H3K4me3 peptide binding; O75164; actives 4.4% (n = 390,000); Potency, µM (top dose mostly 114 µM), actives largely listed as inhibitors; further: nearly all actives have a fitted effect of over 50% in size
G9a block = blocks human histone lysine methyltransferase G9a. Potency, µM (highest dose often 102 µM), usual class: inhibitors. actives 8.8% (n = 350,000). AID 504332. Q96KQ7. G9a H3K9 monomethylation, AlphaScreen, 2 h; further: nearly all actives have a fitted effect of over 75% in size
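Quantitative HTS format: methyltransferase activity on a biotin-tagged H3K9 peptide is measured by AlphaScreen, using a rabbit anti-monomethyl-H3K9 antibody with streptavidin donor and anti-IgG acceptor beads. Final levels are 20 nM enzyme, 500 nM peptide, 20 uM SAM; 2 h RT.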
Sfp PPTase inh = inhibitors of Bacillus subtilis Sfp phosphopantetheinyl transferase; Q9F4F7; Biochemical Sfp PPTase activity, qHTS; Potency, µM, usual class: inhibitors; actives 3.5% (n = 310,000); AID 1490;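 further: the enzyme is Sfp with the accession as filed and its product quenches rhodamine fluorescence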
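Fluorescence-quenching assay with 15 nM Sfp, 5 uM rhodamine-CoA and 12.5 uM BHQ-2-labelled ybbR peptide in pH 7.6 Hepes/MgCl2 buffer. Enzyme was pre-incubated with compound for 15 min at room temperature. Rate was taken from the 30-min fluorescence change (525/598 nm).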
Hits are given with their value; – = inactive; ? = inconclusive; · = not tested or not shown; [ ] = dose if it differs, or a comment. Hits are enriched below; roughly 12% of the tested compounds scored in any of these assays. The call rests on the fitted dose curve; in most records, active means well fitted curve in the direction sought with a large enough effect; inconclusive means small, poorly fitted or top-dose-only effect, or another doubt; inactive means no such curve, though single readings can be large; an effect the other way counts as inactive or inconclusive.

SMILES | BAZ2B block | HP1b chromo inh | L3MBTL1 block | JMJD2A Tudor | G9a block | Sfp PPTase inh
CC1Cc2nc(SCC(=O)Nc3nccs3)n(C)c(=O)c2S1 (centres undefined) | – | – | – | – | ? | 50µM
CCOc1cc(/C=C2/C(=O)ON=C2C)ccc1OCc1ccc(F)cc1 | – | – | – | – | ? | 50.1µM
Cc1cccc(NC(=O)NNS(=O)(=O)c2ccc(F)cc2)c1 | – | – | – | – | – | –
CN(Cc1ccsc1)C(=O)CCc1nnc(CCCc2ccccc2)o1 | – | – | – | – | – | –
COc1ccccc1CN1CCN(S(=O)(=O)c2ccc(C)cc2)CC1 | · | ? | · | 20µM | · | ·
COC(=O)CSC1=C(C#N)C(=O)NC(c2ccccc2)S1 (centres undefined) | 50.1µM | – | · | ? | ? | 31.6µM
CCCCc1cc(=O)oc2cc(C)c(CN3CCCC3)c(O)c12 | 45µM | – | ? | 50µM | –[12.7 µM] | –
O=C(CSS(=O)(=O)O)N1CCN(C(=O)c2ccoc2)CC1 | – | – | · | – | 20µM | 15.8µM
CCN(c1ccccc1)c1nnc(NC(=O)Nc2ccc(Br)cc2F)s1 | – | – | · | – | – | ·
COc1ccc(C(=O)c2cn(CC(=O)Nc3ccc4c(c3)OCCO4)c3ccc(OC)cc3c2=O)cc1 | – | – | · | ? | ? | ·
C=CCNC(=O)c1ccc(C2SCC(=O)N2Cc2ccccc2)cc1 (centres undefined) | – | – | – | – | 50µM | –
CCCCN(C(=O)CCC(=O)O)C1CC(=O)N(c2ccc(OCCC)cc2)C1=O (centres undefined) | – | – | –[11.4 µM] | – | –[12.7 µM] | –
Cc1[nH]n(-c2ccccc2)c(=O)c1C=Nc1cccc(F)c1 | – | – | – | – | 44.7µM | –
CCn1ccnc1CN1CCc2c([nH]c3ccccc23)C1C1CCCCC1 (centres undefined) | 35µM | – | – | 14µM | 45µM | –
CCc1ccc(NC(=O)Nc2ccsc2C(=O)OC)cc1 | – | – | · | – | – | –
Cc1[nH]c2ccc(C(=O)N3CCN(c4ccc(F)cc4)CC3)cc2c1C | 35µM | – | · | 50µM | 79µM | –
COc1ccc(C(=O)NC(=S)Nc2ccc(S(N)(=O)=O)cc2)cc1 | – | – | – | – | ? | ?
CN(C)/N=C/C=C1\CC/C(=C\c2ccc(F)c(F)c2)C1=O | · | – | · | ? | · | ·
CCCCn1cc(S(=O)(=O)c2ccc(OC)cc2)c(=O)c2cc(F)c(F)cc21 | – | – | · | – | – | ·
COc1ccccc1N1CCN(CC(O)COc2c(OC)cccc2OC)CC1 (centres undefined) | – | – | – | – | 14µM | –
O=C1CCCC(=O)C1C1c2ccccc2CCN1C(=O)CCl (centres undefined) | – | – | – | – | – | –
Cc1ccccc1OCC(=O)Nc1ccc(S(=O)(=O)N(Cc2ccccc2)c2ccccc2)cc1 | – | – | · | 79.4µM | – | ·
CC(=O)Nc1ccc(SCC(=O)Nc2ccccc2-c2ccccc2)cc1 | ? | – | – | – | – | –
CCOc1cccc(C2c3[nH]c4ccccc4c3CCN2C(=O)Cc2cccc(OCC)c2OCC)c1 (centres undefined) | – | – | · | – | – | ·
Cc1ccc(O)c(N=NC2=C(O)CC(C)(C)CC2=O)c1 | 32µM | – | 28µM | 56µM | ? | –
SMILES | BAZ2B block | HP1b chromo inh | L3MBTL1 block | JMJD2A Tudor | G9a block | Sfp PPTase inh
O=C(OC1CCOC1=O)c1ccccc1C(=O)c1ccc(Cl)c([N+](=O)[O-])c1 (centres undefined) | ? | – | – | – | ? | ·
O=C1c2cccc(Sc3ccccc3)c2C(=O)c2c(Sc3ccccc3)cccc21 | 16µM | 7.9µM | – | 3.2µM | 1µM | –
CNc1nc(-c2ccc(N(C)C)cc2)nc2ccccc12 | · | · | · | · | · | –
CCn1c(=O)c2cc(C(=O)NCCCN3CCN(c4ccc(F)cc4)CC3)sc2c2ccccc21 | – | – | · | ? | ? | ·
O=C1N=C(N2C=CC(=C3C=CNC=C3)C=C2)/C(=C/N=NC(=O)c2ccccc2O)S1 | 50µM | 45µM | · | ? | 71µM | –
O=C(CS(=O)(=O)c1cccc2nsnc12)Nc1cc(F)ccc1F | – | – | · | – | – | ·
COc1ccc(Br)cc1C1CC(=O)N2CN(Cc3ccccc3)CSC2=C1C#N (centres undefined) | – | – | – | ? | 1.4µM | 2.2µM
CCC(CC)C(=O)Nc1nnc(-c2cccs2)s1 | – | – | – | – | 15.8µM | –
CN1CCCCCC1=Nc1ccccc1C#N | 45µM | 13µM | – | 1.8µM | ? | –
CCCCOC(=O)c1ccc(NC(=O)c2sc3nc(C)cc(C)c3c2N)cc1 | – | – | · | – | – | ·
CC(C)(C)SCCNC(=O)CN(c1ccccc1)S(=O)(=O)c1ccc(F)cc1 | – | – | – | – | – | –
CC(C)CCC(CCN1CCOCC1)c1ccc2c(c1)OCO2 (centres undefined) | ? | – | – | 3.16µM | 44.7µM | 79.4µM
N#Cc1ccc(CN2CCCC3(CCNCC3)C2)cc1 | · | · | · | · | –[12.7 µM] | –
Cc1cc(N2CCN(C)CC2)nc2ccc(NC(=S)N3CCN(c4ccc(F)cc4)CC3)cc12 | – | – | · | –[11.4 µM] | – | –
Cc1ccc(NC(=O)CN2C(=O)COc3ccc(S(=O)(=O)NC4CCCC4)cc32)cc1N(C)C | – | – | · | – | – | ·
CCN(CCNC(=O)C1CCC(=O)N1Cc1ccc(C)cc1)c1ccccc1 (centres undefined) | – | – | · | – | 50µM | –
COc1cccc(-c2cc(C(=O)Nc3ccc([N+](=O)[O-])cn3)c3ccccc3n2)c1 | ? | – | – | – | 7.94µM | –
Cc1nn(-c2nc(-c3ccc(F)cc3)cc(C(F)(F)F)n2)c(C)c1Br | – | – | · | – | – | ·
Cc1cc(C)c(C)c(OCCN2CC(C)OC(C)C2)c1 (centres undefined) | 32µM | ? | – | 5.6µM | 1.8µM | 45µM
Fc1ccc(Nc2nc(-c3cccnc3)cs2)cc1 | – | – | – | –[11.4 µM] | – | –
CCC(=O)Nc1nnc(-c2ccco2)o1 | ? | – | · | 45µM | 22µM | –
CC(C)c1ccc(NC(=O)CN2C(=O)c3cccc4cccc2c34)cc1 | – | – | · | – | – | ·
O=C(C1=C(O)C(=O)N(c2ncccn2)C1c1ccc(F)cc1)c1ccco1 (centres undefined) | – | – | – | ? | · | –
N#Cc1cc2c(nc1SCC(=O)N1CCCCC1)CCCCC2 | – | – | · | 56.2µM | 2.82µM | 56.2µM
CCN(CC)c1ccc(NS(=O)(=O)c2ccc(-c3coc(C)n3)cc2)c(C)c1 | 12.6µM | ? | · | 25.1µM | 11.2µM | ·
SMILES | BAZ2B block | HP1b chromo inh | L3MBTL1 block | JMJD2A Tudor | G9a block | Sfp PPTase inh
CSc1ccccc1NC(=O)CN(C)Cc1ccc(Br)cc1 | – | – | – | – | – | –
Nc1ccc(-c2nc3ccc(C(=O)O)cc3s2)cc1 | – | – | – | – | 40µM | 56µM
COc1ccc(N2C(=O)CC(Cc3ccc(Br)cc3)C2=O)cc1 (centres undefined) | – | – | – | – | · | –
COc1ccc(-c2n[nH]c(=S)n2-c2ccc(C)cc2C)cc1 | – | – | –[2.29 µM] | ? | –[0.501 µM] | –
O=c1c(-c2cc(F)cc(F)c2)nc2cnc(N3CCNCC3)nc2n1Cc1ccc(F)cc1 | · | · | · | · | –[0.501 µM] | 17.8µM
Cc1nc2cccnc2n1C1CCN(C(=O)Nc2ccccc2)CC1 | – | – | · | – | – | ·
O=C(CN1CCN(c2ccc(F)cc2)CC1)c1ccc2c(c1)OCO2 | – | – | – | – | 32µM | –
O=C(CC1N=C2c3ccccc3N=C(SCc3ccccc3F)N2C1=O)NCc1ccc2c(c1)OCO2 (centres undefined) | – | – | · | – | – | ·

Screening data (PubChem)
